Laboratory results reported in PubChem BioAssay.
Unmarked numbers belong to inactive results. Where a call stands in place of a potency, no number is given. For some assays here: Potency and affinity values are given separately. Active and inactive are the calls of the source. Unless noted, how the calls were made is not given here.

Legend:
[1] = antimalarial activity against Dd2 strain (AID 2302;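 active means growth inhibition above 50% at the single 2 µM test dose, taken to imply half-maximal potency below 2 µM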); details: P. falciparum Dd2 in RBCs, LDH growth readout, 72 h; at 2 µM; stronger effect = higher value
[2] = HepG2 cytotoxicity, primary screen, cytotoxicity control for P. falciparum antimalarial project, cell-based, ATP luminescence (AID 2303;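 active means inhibition above 50%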); details: HepG2 viability, 24-48 h, at 10 µM, stronger effect = higher value
[3] = molecular target: L-lactate dehydrogenase (Plasmodium falciparum (isolate CDC / Honduras)) (UniProt Q27743); assay: PfLDH activity inhibition – cell lysate, 3D7 strain, counter-screen for P. falciparum growth inhibition project (AID 2304); details: P. falciparum 3D7 crude extract, LDH APAD/NBT absorbance; at 2 µM; stronger effect = higher value
[4] = inhibition of 3D7 malaria parasite growth – strain 3D7 (AID 2306); details: P. falciparum 3D7 erythrocytic growth, LDH absorbance, 72 h; at 2 µM; stronger effect = higher value
[5] = molecular target: Calcium-dependent protein kinase 1 (Plasmodium falciparum (isolate 3D7)) (UniProt P62344); assay: PfCDPK1 kinase inhibitors, biochemical, TCAMS library (AID 1159585; cut-off not given, nearly all actives have IC50 up to about 0.98 µM;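 further: inhibitors leave more ATP so luminescence rises with inhibition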); details: recombinant PfCDPK1, Kinase-Glo ATP depletion luminescence
[6] = molecular target: Plasmodium falciparum protein kinase 6 (PK6, PF3D7_1337100) (UniProt Q8IDW1); assay: PfPK6 kinase inhibitors, biochemical, TCAMS library (AID 1159586); details: recombinant PfPK6, Kinase-Glo ATP depletion luminescence
[7] = molecular target: Protein kinase 7 (PK7), Plasmodium falciparum 3D7 (PF3D7_0213400) (UniProt Q7YTF7); assay: inhibition of Plasmodium PK7 catalytic activity – biochemical, TCAMS antimalarial set, Kinase-Glo luminescence (AID 1159587); details: recombinant PfPK7, Kinase-Glo ATP depletion luminescence
[8] = molecular target: Calcium-dependent protein kinase 4 (Plasmodium falciparum (isolate 3D7)) (UniProt Q8IBS5); assay: PfCDPK4 kinase inhibitors, biochemical, TCAMS library (AID 1159588; cut-off not given, nearly all actives have IC50 up to about 0.91 µM); details: recombinant PfCDPK4, Kinase-Glo ATP depletion luminescence
Sequence of Calcium-dependent protein kinase 4 (Plasmodium falciparum (isolate 3D7)) (Q8IBS5 whole entry, looked up): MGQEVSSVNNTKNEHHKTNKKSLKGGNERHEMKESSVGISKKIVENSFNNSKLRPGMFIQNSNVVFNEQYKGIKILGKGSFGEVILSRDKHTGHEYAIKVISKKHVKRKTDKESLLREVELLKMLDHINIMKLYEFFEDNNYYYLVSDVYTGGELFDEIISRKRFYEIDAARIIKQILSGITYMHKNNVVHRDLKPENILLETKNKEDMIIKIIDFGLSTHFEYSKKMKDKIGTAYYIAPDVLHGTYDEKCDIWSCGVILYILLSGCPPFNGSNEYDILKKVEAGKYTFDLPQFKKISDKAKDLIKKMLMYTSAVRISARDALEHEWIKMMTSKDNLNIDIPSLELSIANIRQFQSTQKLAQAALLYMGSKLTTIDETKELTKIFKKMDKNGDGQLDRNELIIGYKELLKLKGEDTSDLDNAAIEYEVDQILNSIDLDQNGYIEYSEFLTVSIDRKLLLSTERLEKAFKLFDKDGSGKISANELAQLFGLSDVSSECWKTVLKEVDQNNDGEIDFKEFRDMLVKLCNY

Sequence of Plasmodium falciparum protein kinase 6 (PK6, PF3D7_1337100) (Q8IDW1 1-305): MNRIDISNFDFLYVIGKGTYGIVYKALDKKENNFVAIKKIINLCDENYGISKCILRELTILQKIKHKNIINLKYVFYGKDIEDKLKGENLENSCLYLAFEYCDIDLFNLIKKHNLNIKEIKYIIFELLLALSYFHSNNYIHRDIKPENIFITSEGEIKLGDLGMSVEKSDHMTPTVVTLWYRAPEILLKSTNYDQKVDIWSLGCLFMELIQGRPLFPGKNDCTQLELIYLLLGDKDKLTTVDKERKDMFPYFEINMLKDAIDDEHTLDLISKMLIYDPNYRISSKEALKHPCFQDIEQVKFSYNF
Sequence of Protein kinase 7 (PK7), Plasmodium falciparum 3D7 (PF3D7_0213400) (Q7YTF7 1-343): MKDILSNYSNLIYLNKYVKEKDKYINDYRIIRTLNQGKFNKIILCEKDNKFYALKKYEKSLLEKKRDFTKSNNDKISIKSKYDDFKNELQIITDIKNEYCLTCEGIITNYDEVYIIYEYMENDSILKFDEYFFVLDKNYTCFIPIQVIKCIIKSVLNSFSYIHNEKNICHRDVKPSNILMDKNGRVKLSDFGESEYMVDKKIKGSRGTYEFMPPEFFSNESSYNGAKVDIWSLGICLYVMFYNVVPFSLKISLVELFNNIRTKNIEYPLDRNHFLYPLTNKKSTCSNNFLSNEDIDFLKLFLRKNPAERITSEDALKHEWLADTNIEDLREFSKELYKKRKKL
Sequence of Calcium-dependent protein kinase 1 (Plasmodium falciparum (isolate 3D7)) (P62344 whole entry, looked up): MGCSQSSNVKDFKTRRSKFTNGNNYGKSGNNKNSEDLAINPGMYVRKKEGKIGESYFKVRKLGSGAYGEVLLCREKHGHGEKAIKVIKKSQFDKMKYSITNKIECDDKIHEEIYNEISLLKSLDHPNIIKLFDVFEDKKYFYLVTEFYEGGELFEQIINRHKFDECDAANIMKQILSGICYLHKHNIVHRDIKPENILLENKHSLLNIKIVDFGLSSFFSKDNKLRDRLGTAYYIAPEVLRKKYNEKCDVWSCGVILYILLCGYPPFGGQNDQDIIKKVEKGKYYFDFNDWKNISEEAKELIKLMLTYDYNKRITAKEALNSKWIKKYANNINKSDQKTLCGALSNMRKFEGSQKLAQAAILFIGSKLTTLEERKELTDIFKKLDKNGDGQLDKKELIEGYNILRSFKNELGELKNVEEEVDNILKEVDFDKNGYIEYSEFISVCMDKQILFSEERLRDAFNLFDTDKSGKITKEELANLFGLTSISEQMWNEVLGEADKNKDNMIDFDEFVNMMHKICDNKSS
Sequence of L-lactate dehydrogenase (Plasmodium falciparum (isolate CDC / Honduras)) (Q27743 whole entry, looked up): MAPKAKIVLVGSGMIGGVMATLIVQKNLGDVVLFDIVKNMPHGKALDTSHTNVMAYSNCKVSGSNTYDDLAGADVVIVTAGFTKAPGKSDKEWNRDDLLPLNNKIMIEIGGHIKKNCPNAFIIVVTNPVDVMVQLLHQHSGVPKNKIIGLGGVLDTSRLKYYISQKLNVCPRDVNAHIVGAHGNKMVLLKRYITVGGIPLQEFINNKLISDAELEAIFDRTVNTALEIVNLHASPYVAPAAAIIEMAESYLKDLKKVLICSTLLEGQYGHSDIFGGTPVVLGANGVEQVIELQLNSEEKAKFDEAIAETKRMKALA

Compound | growth inhibition [1] | inhibition [2] | inhibition [3] | growth inhibition [4] | outcome [5] | outcome [6] | outcome [7] | outcome [8]
COc1ccc(CNC(=O)C2Cc3ccccc3CN2Cc2ccc3ccccc3c2)cc1 (stereo not given) | 84% (active) | 15% | -8% | 96% (active) | inactive | inactive | inactive | inactive
Cc1nc2nc(N)nc(N)c2c(C)c1Cc1ccc(C(F)(F)F)cc1 | 22% | 57% (active) | -2% | 96% (active) | inactive | inactive | inactive | inactive
COc1ccc(CNC(=O)NC2CCN(c3ccnc(Nc4ccc(F)cc4)n3)C2)cc1 (stereo not given) | 78% (active) | 4% | -2% | 91% (active) | inactive | inactive | inactive | inactive
CCC(C)OC(=O)C1=C(C)NC2=C(C(=O)CC(c3ccc(OC)c(OC)c3)C2)C1c1ccc(O)cc1 (stereo not given) | 97% (active) | 3% | 6% | 101% (active) | inactive | inactive | inactive | inactive
O=C(Nc1ccc(C(F)(F)F)cc1)N[C@H]1CCN(CCCCCNC(=O)[C@@H]2C[C@H]2c2ccc(Cl)c(Cl)c2)C1 | -1% | 41% | -2% | 96% (active) | inactive | inactive | inactive | inactive
CC[C@H]1CN(Cc2cccc(O)c2)CC[C@H]1CCCc1ccnc2ccc(O)cc12 | 98% (active) | 14% | 4% | 103% (active) | inactive | inactive | inactive | inactive
Cc1cccc2[nH]c(-c3ccc(-c4ccc(NC(=O)C(C)CN(C)C)cc4)cc3)nc12 (stereo not given) | 99% (active) | 18% | -6% | 99% (active) | inactive | inactive | inactive | inactive
Cc1c(CNCCCNc2cc(=O)c3ccccc3[nH]2)sc(/C=N/O)c1Br | -2% | 0% | 6% | 82% (active) | inactive | inactive | inactive | inactive
CN(C)CCOc1cc(NC(=O)Nc2ccc(Oc3ccccc3)cc2)ccc1I | 4% | 13% | 4% | 89% (active) | inactive | inactive | inactive | inactive
COc1ccc(CNC(=O)NC2CCN(c3ccnc(Nc4ccc(OC)cc4)n3)C2)cc1 (stereo not given) | 80% (active) | 27% | 1% | 87% (active) | inactive | inactive | inactive | inactive
O=C(/C=C/c1ccc(Cl)c(Cl)c1)NCCCCCN1CCC(NC(=O)Nc2cc(F)cc(F)c2)CC1 | 6% | 80% (active) | -3% | 101% (active) | inactive | inactive | inactive | inactive
COC(=O)C(NC(=O)NC1CCN(c2ccnc(Nc3ccc(F)cc3)n2)C1)c1ccccc1 (stereo not given) | 8% | 11% | -2% | 87% (active) | inactive | inactive | inactive | inactive
Cc1ccc2[nH]c(C3CCCNC3)c(-c3ccncc3)c2c1 (stereo not given) | 22% | 10% | 0% | 101% (active) | inactive | inactive | inactive | inactive
O=C(NCc1ccc(Cl)cc1)c1ccc(C(=O)NCC2CCCN2CC2CCCCC2)cc1 (stereo not given) | 10% | 21% | -11% | 97% (active) | inactive | inactive | inactive | inactive
N#Cc1cncc(-c2nc3c(N4CCC(Cc5ccccc5)CC4)cccc3n2CCNCc2ccccc2)c1 | 99% (active) | 2% | -1% | 99% (active) | inactive | inactive | inactive | inactive
Cc1cc(N(C)C)nc(Nc2ccc(NC(=O)COc3ccccc3)cc2)n1 | 67% (active) | 15% | 3% | 101% (active) | inactive | inactive | inactive | inactive
N#Cc1ccc(-c2ccc(C(=O)NC3CCN(CCN4CCc5c(cccc5C(F)(F)F)C4)CC3)cc2)cc1 | 51% (active) | 40% | -1% | 98% (active) | inactive | inactive | inactive | inactive
FC(F)(F)c1ccc2nc(-c3ccc(-c4ccc(CNCCN5CCNCC5)cc4)cc3)[nH]c2c1 | 74% (active) | 13% | -4% | 92% (active) | inactive | inactive | inactive | inactive
Nc1ccnc(N2CCC(CCOc3ccnc4cc(Cl)ccc34)CC2)c1 | 99% (active) | 34% | 4% | 100% (active) | inactive | inactive | inactive | inactive
CN1CCC(N(Cc2ccc(-c3ccc(Cl)cc3)cc2)C(=O)Cn2c(CCc3cccc(F)c3F)cc(=O)c3ccccc32)CC1 | 88% (active) | 93% (active) | -3% | 97% (active) | inactive | inactive | inactive | inactive

Compound | growth inhibition [1] | inhibition [2] | inhibition [3] | growth inhibition [4] | outcome [5] | outcome [6] | outcome [7] | outcome [8]
O=c1cc(NCCCNC(c2ccccc2)c2ccc(Cl)c(Cl)c2)[nH]c2ccccc12 (stereo not given) | 94% (active) | 13% | 3% | 89% (active) | inactive | inactive | inactive | inactive
Cc1cc(C)c(C)c(S(=O)(=O)N2CCCCC(c3ccc(F)c(F)c3)=N2)c1C | 60% (active) | 5% | -3% | 86% (active) | inactive | inactive | inactive | inactive
Cn1nccc1C(=O)NCCNCc1ccc(-c2ccc(-c3nc4ccc(C(F)(F)F)cc4[nH]3)s2)cc1 | 99% (active) | 48% | -5% | 101% (active) | inactive | inactive | inactive | inactive
COc1cccc(Nc2nccc(NCC(O)c3ccc(C(F)(F)F)cc3)n2)c1 (stereo not given) | 28% | 14% | -4% | 99% (active) | inactive | inactive | inactive | inactive
O=S(=O)(c1c(Cl)cccc1Cl)N1CCCCC(c2ccc(C(F)(F)F)cc2)=N1 | 98% (active) | 11% | -2% | 99% (active) | inactive | inactive | inactive | inactive
CC(C)CCN1CCCN(Cc2ccc(C(=O)NCc3ccc(Cl)cc3)cc2)CC1 | -4% | 16% | 1% | 84% (active) | inactive | inactive | inactive | inactive
CCN(CC)C(=NCCCCCCCCN=C(/N=C(/N)Nc1ccc(Cl)cc1)N(CC)CC)/N=C(/N)Nc1ccc(Cl)cc1 | 94% (active) | 10% | -3% | 99% (active) | inactive | inactive | inactive | inactive
Nc1ncc(-c2ccc(F)cc2)c2ccc(-c3cccc(F)c3)cc12 | 89% (active) | 34% | 3% | 99% (active) | inactive | inactive | inactive | inactive
Cc1cccc2[nH]c(-c3cccc(-c4cccc(NC(=O)c5cccnc5Cl)c4)c3)nc12 | 32% | -1% | 0% | 97% (active) | inactive | inactive | inactive | inactive
O=C(NC1CCCCN(Cc2ccccc2O)C1)c1cccc(C(F)(F)F)c1 (stereo not given) | 64% (active) | -4% | -6% | 93% (active) | inactive | inactive | inactive | inactive
O=C(N[C@@H](Cc1ccccc1)C(=O)NC1CCCCC1)c1ccc(O)c(-c2ccc(Cl)c(Cl)c2)c1 | 99% (active) | -5% | 1% | 98% (active) | inactive | inactive | inactive | inactive
O=C(N[C@H]1CCN(CCc2ccc(O[C@H]3CCNC3)cc2)C1)c1ccc(Cl)c(Cl)c1 | 5% | 18% | -3% | 96% (active) | inactive | inactive | inactive | inactive
CN1CCCN(Cc2cccc(-c3cccc(NC(=O)c4ccc(C#N)cc4)c3)c2)CC1 | 4% | 7% | 1% | 89% (active) | inactive | inactive | inactive | inactive
CC1(C)N=C(N)N=C(N)N1OCCNCc1ccc(Cl)cc1 | -2% | 5% | -5% | 95% (active) | inactive | inactive | inactive | inactive
CCCC[C@H](NC(=O)O[C@H](COc1ccc(OCc2ccccc2)cc1)C(C)(C)C)C(=O)C(=O)Nc1ccn[nH]1 | 71% (active) | 21% | -1% | 88% (active) | inactive | inactive | inactive | inactive
CCCCOc1cc(OC)c2ccccc2c1CCNCCCCNCCc1c(OCCCC)cc(OC)c2ccccc12 | 82% (active) | 100% (active) | -6% | 82% (active) | inactive | inactive | inactive | inactive
O=C(CCN1CCCCC1)Nc1ccc(Nc2nccc(NCC(O)c3ccccc3)n2)cc1 (stereo not given) | 60% (active) | 18% | -1% | 102% (active) | inactive | inactive | inactive | inactive
COc1cc(OC)c2c(C)cc(NCCCN3CCOCC3)nc2c1 | 3% | 6% | 0% | 99% (active) | inactive | inactive | inactive | inactive
COc1ccc(C(=O)CC(=O)c2ccc(OC)cc2OC)c(OC)c1 | -2% | 1% | 2% | 98% (active) | inactive | inactive | inactive | inactive
Cc1[nH]c2ccc(NS(C)(=O)=O)cc2c1C1CCN(CCC2CCN(C(=O)/C=C/c3ccc(Cl)c(Cl)c3)CC2)CC1 | 94% (active) | 23% | -1% | 100% (active) | inactive | inactive | inactive | inactive
